Records with an inconclusive call do not appear. Activity calls are given as the source filed them. Unless noted, the call rests on the fitted dose curve; in most records, active means well fitted curve in the direction sought with a large enough effect; inconclusive means small, poorly fitted or top-dose-only effect, or another doubt; inactive means no such curve, though single readings can be large; an effect the other way counts as inactive or inconclusive.
How the values were obtained:
[1] = Cell Viability - Jurkat (AID 426;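 active means dose-dependent loss of cell ATP signal giving a full or clear fitted curve, ranked by lower potency value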; further: potency means the concentration at half of the fitted maximal effect); details: qHTS
How it was run: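 Cytotoxicity taken as drop in cellular ATP (CellTiter-Glo luminescence, 20 min room temperature) after 40 hr, 37C treatment of 5000 Jurkat Clone E6-1 cells per well; concentration-response fitted with Hill equation for AC50.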

[2] = Cell Viability - Hek293 (AID 427;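 active means compounds whose dose-response curve shows a full or clear partial loss of cell viability, called from curve shape rather than a numeric limit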;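 further: potency means the concentration at half of the fitted maximal effect; cells exposed to compound for 40 hours at 37 °C before reading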); details: qHTS
How it was run: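 HEK293 cells in complete medium were exposed to compound for 40 hr at 37 °C, then cellular ATP was read by CellTiter-Glo luminescence. Data were normalized to DMSO (basal) and 100 uM tamoxifen (100% inhibition), and AC50 came from Hill fits.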

[3] = Cell Viability - HepG2 (AID 433; calls by dose curve;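 further: potency means the concentration at half of the fitted maximal effect; potency for ATP loss meaning cytotoxicity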); details: qHTS
How it was run: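 ATP luminescence (CellTiter-Glo) after 40 h compound exposure, 37 °C, HepG2, 1500 cells/well, complete medium. Normalized: DMSO = basal, 100 uM tamoxifen = 100% inhibition. AC50 via standard Hill equation.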

[4] = Cell Viability - SK-N-SH (AID 435; calls by dose curve; further: potency means the concentration at half of the fitted maximal effect); details: SK-N-SH neuroblastoma cell viability qHTS
How it was run: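 CellTiter-Glo ATP luminescence, 20 min RT read; cells pre-plated 5 hr, compound 40 hr at 37 °C, 1500 cells/well, complete medium. Normalized DMSO = 0, 100 uM tamoxifen = 100% inhibition; Hill-fit AC50.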

[5] = biological target: Mitogen-activated protein kinase 10 (Mus musculus) (UniProt Q61831); assay: JNK3 AlphaScreen Assay (AID 530; active means well fitted curve in either direction with a large enough effect, not every such curve was filed as active;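 further: kinase came from lysate of stimulated human HepG2 cells; signal reports phosphorylation of biotinylated GST-cJun 1-79 at Ser73 with 10 µM ATP; on the % scale 0 is the no-effect control and ±100 the full control effect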); details: JNK3 lysate, c-Jun phosphorylation; series mostly up to 57.1 µM
How it was run: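 Phosphorylation of biotinylated GST-cJun(1-79) at Ser73 is measured by AlphaScreen proximity luminescence. Enzyme is JNK3 in HepG2 lysates activated with interleukin-1beta and tumor necrosis factor alpha; ATP is 10 uM final.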

[6] = Cell Viability - N2a (AID 540); details: N2a mouse neuroblastoma cell viability; activity change, negative = cytotoxicity: at 92.2 µM (top of the series);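 further: plate controls were DMSO alone for no effect and tamoxifen control for full effect; nearly all actives have a fitted effect of over 45% in size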
How it was run: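 CellTiter-Glo ATP luminescence, read 20 min after reagent at room temperature, reported viability following 40 h compound treatment at 37 °C. N2a mouse neuroblastoma cells seeded 1500/well; Hill equation gave AC50.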

[7] = Cell Viability - NIH 3T3 (AID 541); details: NIH 3T3 cell viability, qHTS; activity change, negative = cytotoxicity: at 92.2 µM (top of the series);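 further: plate controls were DMSO alone for no effect and tamoxifen positive control for full effect; nearly all actives have a fitted effect of over 25% in size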
How it was run: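 Intracellular ATP (CellTiter-Glo luminescence, 20 min at room temperature) measured after 40 hr compound exposure at 37 °C of 1000 NIH 3T3 mouse fibroblasts/well in complete medium; AC50 derived by Hill-equation modelling of qHTS concentration-response curves.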

[8] = Cell Viability - HUV-EC-C (AID 542); details: HUV-EC-C endothelial cell viability, qHTS; series mostly up to 92.2 µM; further: on the % scale 0 is the no-effect control and ±100 the full control effect; nearly all actives have a fitted effect of over 35% in size
How it was run: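 CellTiter-Glo luminescence measured ATP loss in HUV-EC-C cells (1000/well) after 40 hr compound exposure at 37 °C, in complete culture medium. Concentration-response data were Hill-fitted to give AC50.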

[9] = Cell Viability - H-4-II-E (AID 543); details: H-4-II-E rat hepatoma viability; series mostly up to 92.2 µM; further: on the % scale 0 is the no-effect control and ±100 the full control effect; nearly all actives have a fitted effect of over 35% in size
How it was run: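 CellTiter-Glo luminescence (intracellular ATP) measured after 40 h compound exposure at 37 °C in H-4-II-E rat hepatoma cells seeded at 1500/well. Values are AC50s fitted with the standard Hill equation.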

[10] = Cell Viability - SH-SY5Y (AID 544); details: SH-SY5Y neuroblastoma cell viability; viability change, negative = cytotoxic: at 92.2 µM (top of the series); further: nearly all actives have a fitted effect of over 55% in size
How it was run: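 Cytotoxicity measured via ATP-dependent luciferase luminescence (CellTiter-Glo) following 40 h, 37 °C exposure of 1500 SH-SY5Y cells per well. Concentration-response data were fitted with the standard Hill equation to give AC50.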

[11] = Cell Viability - Renal Proximal Tubule (AID 545); details: renal proximal tubule cells viability, primary cells of rat origin; series mostly up to 91.7 µM; further: nearly all actives have a fitted effect of over 40% in size
How it was run: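 Rat kidney proximal tubule cells, freshly isolated; 1000 cells/well, 5 hr settle, compound 40 hr 37 °C. CellTiter-Glo 20 min RT, luminescence read. AC50 by standard Hill fit.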

[12] = Cell Viability - Mesenchymal (AID 546); details: mesenchymal cells viability, qHTS; series mostly up to 91.7 µM;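 further: cells exposed to compound for 40 hours before reading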
How it was run: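 In this qHTS cytotoxicity format, glomerulus-derived human mesenchymal kidney cells received compound for 40 hr, then luciferase-based ATP quantitation. Concentration-response data were fitted with the Hill equation.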

[13] = Cellular Toxicity (caspase-3) HUV-EC-C (AID 656); details: HUV-EC-C cells, caspase-3 activation (apoptosis), vehicle = 0, 100 µM tamoxifen = 100%; series mostly up to 92.2 µM
How it was run: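 Luminescent caspase-3/7 activation (aminoluciferin substrate cleavage) in HUV-EC-C cells after 16 hr compound exposure, 37°C. Signal normalized to DMSO basal and 100 uM tamoxifen as 100%; AC50 from concentration-response fitted with the Hill equation.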

[14] = Cellular Toxicity (caspase-3) SHSY5Y (AID 657); details: SH-SY5Y caspase-3 activation, DMSO zero, 10 µM staurosporine = 100%; series mostly up to 91.7 µM;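 further: cells exposed to compound for 16 hours at 37 °C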
How it was run: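 Luminescent caspase-3/7 readout (aminoluciferin release) in SH-SY5Y cells after 16 h compound exposure in complete medium. Activity scaled between DMSO basal and 10 uM staurosporine as 100%; concentration-response fitted to Hill equation for AC50.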

[15] = Cellular Toxicity (caspase-3) BJ (AID 658); details: BJ fibroblasts, luminescence, normalized: DMSO 0%, staurosporine 100%; series mostly up to 91.7 µM;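 further: cells exposed to compound for 16 hours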
How it was run: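 Plated BJ cells (1000/well) rested 5 hr, received compound for 16 hr at 37 °C, then Caspase-Glo 3/7 reagent for 1 hr at room temperature before luminescence reading.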

[16] = Cellular Toxicity (caspase-3) MRC-5 (AID 659); details: MRC-5 cells, luminescence, normalized: DMSO 0%, 10 µM staurosporine 100%; series mostly up to 91.7 µM;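 further: cells exposed to compound for 16 h at 37 °C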
How it was run: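 Apoptosis readout in MRC-5 cells: luciferase light generated after caspase 3/7 cleaves a peptide-aminoluciferin substrate, measured post 16 hr compound incubation at 37 °C.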

[17] = Cell Viability - MRC5 (AID 434; calls by dose curve;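 further: potency means the concentration at half of the fitted maximal effect; potency reflects cytotoxicity seen as loss of intracellular ATP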); details: MRC5 lung fibroblast viability, qHTS
How it was run: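 Decrease in intracellular ATP, quantified by luciferase light output, reflects compound toxicity toward MRC5 cells exposed for 40 hr in complete culture medium. Concentration-response curves, scaled between DMSO and 100 uM tamoxifen, gave AC50 values.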

[18] = Cellular Toxicity (caspase-3) Jurkat (AID 655); details: Jurkat caspase-3 activation, luminescence; caspase-3 activation: at 92.2 µM (top of the series), DMSO = 0%, tamoxifen = 100%;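 further: cells exposed to compound for 16 h at 37 °C before reading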
How it was run: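 Luminescent caspase-3/7 readout (aminoluciferin substrate cleavage) in human T-cell leukemia Jurkat cells after 16 hr compound exposure. Concentration-response normalized to DMSO and 100 uM tamoxifen; AC50 by standard Hill equation.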

[19] = Cellular Toxicity (caspase-3) HepG2 (AID 654); details: HepG2 caspase-3 activation, luminescence; series mostly up to 92.2 µM;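 further: cells exposed to compound for 16 hours before reading; 0% = DMSO alone and 100% = caspase signal from 100 µM tamoxifen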
How it was run: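 Caspase 3/7 activation is measured as a luminescence increase (aminoluciferin substrate) after 16 h compound exposure of human hepatocarcinoma HepG2 cells. AC50 values are Hill fits, scaled between DMSO baseline and 100 uM tamoxifen stimulation.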

O=c1[nH][nH]c(=O)c2cc([N+](=O)[O-])ccc12
inactive: Potency [1] > 92 µM | Potency [2] > 92 µM | Potency [3] > 92 µM | Potency [4] > 92 µM | outcome [5] | activity change, negative = cytotoxicity [6] 11.9% | Potency [7] | Potency [8] | Potency [9] | Potency [10] | Potency [11] | Potency [12] | outcome [13] | outcome [14] | outcome [15] | outcome [16]

O=C(O)CNC(=O)c1ccc([N+](=O)[O-])cc1
inactive: Potency [1] > 92 µM | Potency [2] > 92 µM | Potency [3] > 92 µM | Potency [17] > 92 µM | Potency [4] > 92 µM | activity change, negative = cytotoxicity [6] -8.74% | Potency [7] | Potency [8] | Potency [9] | Potency [10] | Potency [11] | Potency [12] | caspase-3 activation [18] 1.61% | outcome [13] | outcome [14] | outcome [15] | outcome [16]

O=Cc1ccc(CO)o1
inactive: Potency [1] > 92 µM | Potency [2] > 92 µM | Potency [3] > 92 µM | Potency [17] > 92 µM | Potency [4] > 92 µM | outcome [5] | activity change, negative = cytotoxicity [6] 1.46% | Potency [7] | Potency [8] | Potency [9] | Potency [10] | Potency [11] | Potency [12] | Potency [19] | caspase-3 activation [18] -0.436% | outcome [13] | outcome [14] | outcome [15] | outcome [16]

Fc1ccccc1
inactive: Potency [1] > 92 µM | Potency [2] > 92 µM | Potency [3] > 92 µM | Potency [17] > 92 µM | Potency [4] > 92 µM | outcome [5] | activity change, negative = cytotoxicity [6] 2.48% | Potency [7] | Potency [8] | Potency [9] | Potency [10] | Potency [11] | Potency [12] | Potency [19] | caspase-3 activation [18] 0.771% | outcome [13] | outcome [14] | outcome [15] | outcome [16]

CCCCCCCCCCCCOCC1CO1 (stereo unspecified)
inactive: Potency [1] > 92 µM | Potency [2] > 92 µM | Potency [3] > 92 µM | Potency [17] > 92 µM | Potency [4] > 92 µM | activity change, negative = cytotoxicity [6] 0.002% | Potency [7] | Potency [8] | Potency [9] | Potency [10] | Potency [11] | Potency [12] | Potency [19] | caspase-3 activation [18] 3.67% | outcome [13] | outcome [14] | outcome [15] | outcome [16]

CCC(O)C(C)(C)C (stereo unspecified)
inactive: Potency [2] > 92 µM | Potency [3] > 92 µM | Potency [17] > 92 µM | Potency [4] > 92 µM | outcome [5] | activity change, negative = cytotoxicity [6] 5.57% | Potency [7] | Potency [8] | Potency [9] | Potency [10] | Potency [11] | Potency [12] | Potency [19] | caspase-3 activation [18] 2.09% | outcome [13] | outcome [14] | outcome [15] | outcome [16]

C=Cc1ccccc1C=C
inactive: Potency [1] > 92 µM | Potency [2] > 92 µM | Potency [3] > 92 µM | Potency [17] > 92 µM | Potency [4] > 92 µM | outcome [5] | activity change, negative = cytotoxicity [6] 7.3% | Potency [7] | Potency [8] | Potency [9] | Potency [10] | Potency [11] | Potency [12] | Potency [19] | caspase-3 activation [18] -0.124% | outcome [13] | outcome [14] | outcome [15] | outcome [16]

Clc1ccccn1
inactive: Potency [1] > 92 µM | Potency [2] > 92 µM | Potency [3] > 92 µM | Potency [17] > 92 µM | Potency [4] > 92 µM | outcome [5] | activity change, negative = cytotoxicity [6] -19.1% | Potency [7] | Potency [8] | Potency [9] | Potency [10] | Potency [11] | Potency [12] | Potency [19] | caspase-3 activation [18] -1.1% | outcome [13] | outcome [14] | outcome [15] | outcome [16]

Cc1cccc2ccccc12
inactive: Potency [1] > 92 µM | Potency [2] > 92 µM | Potency [3] > 92 µM | Potency [17] > 92 µM | Potency [4] > 92 µM | outcome [5] | activity change, negative = cytotoxicity [6] -4.08% | Potency [7] | Potency [8] | Potency [9] | Potency [10] | Potency [11] | Potency [12] | Potency [19] | caspase-3 activation [18] -1.75% | outcome [13] | outcome [14] | outcome [15] | outcome [16]

CCOC(=O)OCC
inactive: Potency [1] > 92 µM | Potency [2] > 92 µM | Potency [3] > 92 µM | Potency [4] > 92 µM | outcome [5] | activity change, negative = cytotoxicity [6] -11.2% | Potency [7] | Potency [8] | Potency [9] | Potency [10] | Potency [12] | Potency [19] | caspase-3 activation [18] 0.854% | outcome [13] | outcome [14] | outcome [15] | outcome [16]

CC(=C/C=C/C(C)=C/C=C/C=C(C)/C=C/C=C(C)/C=C/C(=O)O)/C=C/C(=O)O
inactive: Potency [1] > 92 µM | Potency [2] > 92 µM | Potency [3] > 92 µM | Potency [17] > 92 µM | Potency [4] > 92 µM | outcome [5] | activity change, negative = cytotoxicity [6] -0.984% | Potency [7] | Potency [8] | Potency [9] | Potency [10] | Potency [12] | Potency [19] | caspase-3 activation [18] -0.472% | outcome [13] | outcome [14] | outcome [15] | outcome [16]

C=C(C)OC(C)=O
inactive: Potency [1] > 92 µM | Potency [2] > 92 µM | Potency [3] > 92 µM | Potency [17] > 92 µM | outcome [5] | activity change, negative = cytotoxicity [6] -6.88% | Potency [8] | Potency [9] | Potency [10] | Potency [11] | Potency [12] | Potency [19] | caspase-3 activation [18] -0.77% | outcome [13] | outcome [14] | outcome [15] | outcome [16]

From PubChem BioAssay (NCATS)
